E coli growth-1 = counter-screen for AddAB inhibitors: E. coli growth inhibition; inhibition, % at 11.9 µM; AID 449728; E. coli V3065 growth, OD600 absorbance, 18 h; 330,000 compounds, 0.27% hits;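 active = inhibition above the campaign's mean inhibition across all tested compounds plus 3 SD, cut at about 9.9% in these data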;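 note: uninfected addAB+ strain grown without phage in ampicillin broth; 0% = DMSO wells and 100% = ciprofloxacin 0.95 µg/ml wells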
AddAB inh = less growth of phage-infected E. coli with AddAB | E. coli expressing H. pylori AddAB, absorbance growth | inhibition, % at 11.9 µM | 330,000 compounds, 0.29% hits | AID 435030; in the data active = inhibition above about 12%;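 note: 0% = vehicle wells of infected cells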
E coli growth-2 = blocks Escherichia coli growth; OD600, 23 h; hits give low values; OD600 absorbance (test concentration not listed); 330,000 compounds, 0.21% hits;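 active = OD600 absorbance below the run mean of sample wells minus 3.6 SD, in any replicate, cut at about 0.56 in these data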
Tat transport = blocks Tat-dependent protein export in E. coli; E. coli MC4100 TorA-mCherry Tat export, fluorescence; 340,000 compounds, 0.036% hits; inhibition, % at 10 µM;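 active = mean replicate inhibition at least 50% and at least half of replicates individually reaching 50%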;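 note: exported cargo escapes ClpAP degradation while cytoplasmic cargo is degraded and loses fluorescence; 0% = median of neutral control wells and 100% = median of NaSCN control wells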
phage Ecoli inh = E. coli growth loss with phage present; growth absorbance; AID 651602; inhibition, % at 11.9 µM; 360,000 compounds, 0.26% hits; in the data active = inhibition above about 11%
AddAB conf = confirmation screen: growth loss of phage-infected E. coli expressing H. pylori AddAB; shares compounds with AddAB inh; E. coli V3065 expressing H. pylori AddAB, T4 phage, OD; T4 phage with gene 2 nonsense mutations; inhibition, % at 11.9 µM; 880 compounds, 64% hits; AID 488942;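 active = mean inhibition above a set limit taken from the earlier primary screen, cut at about 13% in these data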;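 note: higher means less bacterial growth since AddAB block lets phage replicate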
RecBCD counter = AddAB counter-screen: growth loss of RecBCD+ E. coli infected with mutant T4 phage | inhibition, % at 11.9 µM | AID 488955 | 880 compounds, 73% hits | E. coli V66 + mutant T4 phage, OD growth | shares compounds with AddAB inh;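 active = mean inhibition above the mean of solvent-only control wells plus 3 SD, cut at about 4% in these data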;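 note: optical density read after an 18 h incubation at 37 °C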
bact viab count = counter-screen: bacterial growth inhibition; shares compounds with AddAB inh; bacterial viability, absorbance (AddAB counterscreen); inhibition, % at 11.9 µM; 880 compounds, 35% hits; AID 488956; in the data active = inhibition above about 25%
An asterisk follows results filed as active; nt = not tested or not shown. Only some compounds are listed: those with a hit (about 0.5% of all), similar ones and a draw of the others.

SMILES | E coli growth-1 | AddAB inh | E coli growth-2 | Tat transport | phage Ecoli inh | AddAB conf | RecBCD counter | bact viab count
CCCCn1c(SCC(=O)c2ccc(O)c(O)c2)nc2ccsc2c1=O | 9 | 15* | 0.66 | -1 | nt | 4 | 4.7* | 4
COc1ccc2c(CC(=O)OCC(=O)Nc3cccc(S(N)(=O)=O)c3)coc2c1 | 96* | 97* | 0.71 | -4 | 1 | -1 | 1 | -4
Cc1ccc(NC(=O)Nc2ncccc2C)cc1 | 2 | 4 | 0.71 | 10 | 4 | nt | nt | nt
O=C(N/N=C\c1ccc2c(c1)OCO2)c1ccc(Cn2cc(Br)c([N+](=O)[O-])n2)o1 | 20* | 23* | nt | -5 | 2 | 6 | 0 | 2
CC1OC2(C)OC(=N)C1(C#N)C(C#N)(C#N)C2c1ccccc1 (stereo unspecified) | 23* | 37* | 0.68 | -8 | 1 | 2 | 0 | 1
O=C(C=NO)NCCCn1ccnc1 | nt | nt | 0.76 | nt | nt | nt | nt | nt
O=[N+]([O-])c1ccc(NC(=S)NCCc2ccccc2)cc1 | 6 | 8 | 0.59 | -3 | 8 | nt | nt | nt
COc1ccc(/C=N/NC(=O)c2ccncc2)cc1OC | 1 | 3 | nt | -3 | 0 | nt | nt | nt
Fc1cccc(CON=Cc2c(-c3ccccc3)nc3ccc(Cl)cn23)c1 | nt | nt | 0.65 | nt | nt | nt | nt | nt
O=Cc1ccc(OCc2cccc(C(F)(F)F)c2)cc1O | 12* | 13* | 0.61 | -4 | 10 | 8 | 9.5* | 6
Nc1[nH]c(=O)ncc1-c1ccc([N+](=O)[O-])cc1 | nt | nt | nt | nt | 4 | nt | nt | nt
CCc1ccc(Nc2c([N+](=O)[O-])c(=O)oc3ccccc23)cc1 | 3 | 3 | 0.64 | 0 | 1 | nt | nt | nt
CCOC(=O)C1=C(C)NC2=C(C(=O)c3ccccc32)C1c1ccc([N+](=O)[O-])o1 (stereo unspecified) | 12* | 26* | 0.63 | 1 | 6 | 32* | 2 | 15
CC1=NN(C(=O)c2ccc(Cn3cc(Br)c([N+](=O)[O-])n3)o2)C(O)(C(F)(F)F)C1 (stereo unspecified) | 8 | 18* | 0.67 | -3 | 9 | 8 | 3 | 5
COc1c(O)cc2oc(-c3ccc(O)cc3)cc(=O)c2c1O | -1 | 3 | 0.63 | -7 | 3 | nt | nt | nt
O=c1c2ccccc2nc(/C=C/c2ccc([N+](=O)[O-])o2)n1CCCO | 20* | 31* | 0.68 | 1 | 9 | 98* | 11* | 41*
CCOC(=O)c1cn(-c2ccc(F)c(F)c2F)c2c(F)c(F)c(F)cc2c1=O | -1 | 3 | 0.69 | 4 | -1 | nt | nt | nt
S=c1[nH]nc(COc2ccccc2)n1N=Cc1ccc(Cl)c(Cl)c1 | nt | nt | 0.68 | nt | nt | nt | nt | nt
Cc1ccc(OCC(=O)N2CCc3ccccc32)c([N+](=O)[O-])n1 | 19* | 24* | 0.67 | 4 | 8 | 46* | 5.4* | 43*
O=C(NN=Cc1ccncc1)c1cc(Br)ccc1OCc1ccccc1 | nt | nt | 0.71 | nt | nt | nt | nt | nt
O=C(Cn1ccc(C(F)(F)F)n1)Nc1cccc(S(=O)(=O)N2CCCCC2)c1 | 24* | 35* | 0.65 | -1 | 5 | -5 | -1 | -2
O=C(NCc1nc2ccccc2[nH]1)c1ccc(Cl)c(S(=O)(=O)N2CCCC2)c1 | 5 | 16* | 0.65 | -3 | 10 | 6 | 4.0* | 3
O=C(N/N=C\c1cccc(F)c1)c1ccc(Cn2cc(Br)c([N+](=O)[O-])n2)o1 | 19* | 27* | nt | -6 | 6 | 54* | 7.7* | 41*
O=c1c2ccccc2[nH]c2ccc(F)cc12 | 10* | 14* | 0.61 | -3 | 10 | 7 | 8.8* | 3
CCN(CC)CCNC(=O)c1cn(CC)c2cc(N3CCN(C(=O)c4ccco4)CC3)c(F)cc2c1=O | 65* | 68* | 0.074* | 13 | 8 | 98* | 6.6* | 89*
SMILES | E coli growth-1 | AddAB inh | E coli growth-2 | Tat transport | phage Ecoli inh | AddAB conf | RecBCD counter | bact viab count
CCOC(=O)N1CCN(c2c(NCCCN3CCCCCC3)c(=O)c2=O)CC1 | 5 | 12* | 0.75 | -2 | 3 | 0 | 1 | -2
Nc1c(S(=O)(=O)c2cccc(Cl)c2)c2nc3ccccc3nc2n1/N=C/c1ccc(O)c(O)c1 | 13* | 15* | nt | nt | nt | 13* | 13* | 14
CC(C)CC(=O)NC(c1cccs1)c1ccc2cccnc2c1O (stereo unspecified) | 35* | 26* | 0.59 | -4 | nt | 26* | 23* | 21
COc1ccc(-c2nnc3ccc(SCC(=O)N4CCCCC4)nn23)cc1OC | 48* | 97* | 0.74 | 2 | 2 | -2 | -2 | -4
O=C(c1ccc([N+](=O)[O-])o1)N1CCOCC1 | 11* | 17* | 0.54 | -13 | 11 | 64* | 8.5* | 16
CCC[C@@H](CN1CCC[C@H]1CN1C(N)=NC[C@@H]1Cc1ccccc1)N1C[C@@H]([C@H](C)CC)N(CCCC2CCCC2)C1=N | 22* | 26* | nt | 96* | nt | 14* | 13* | 11
CON=Cc1ccc(N2CCCC2)c([N+](=O)[O-])c1 | nt | nt | 0.67 | nt | nt | nt | nt | nt
Cc1ccc(CSc2nnc(SCC(=O)NN=C/C=C/c3ccccc3[N+](=O)[O-])s2)cc1 | nt | nt | 0.75 | nt | nt | nt | nt | nt
Cc1cc(=O)[nH]c(NN=Cc2ccccn2)n1 | nt | nt | 0.53 | nt | nt | nt | nt | nt
COc1ccc(N2CCN(C(=O)CSc3nnc4c(C)cc5c(C)cc(C)cc5n34)CC2)cc1 | 94* | 96* | 0.72 | -3 | 1 | -4 | -1 | -6
Cc1ccc(NC(=O)CSc2ccc(-c3ccccn3)nn2)cc1 | 4 | 9 | 0.66 | 7 | 10 | nt | nt | nt
O=C(COC(=O)C1CCN(S(=O)(=O)c2ccc3c(c2)OCCO3)CC1)NC1CCS(=O)(=O)C1 (stereo unspecified) | 9.8* | 26* | 0.68 | -3 | 0 | -6 | -2 | -5
CCCOc1ccc(S(=O)(=O)n2cc(F)c(=O)[nH]c2=O)cc1 | 6 | 13* | 0.69 | 2 | 3 | 11 | 1 | 5
Cc1cccnc1NC(=O)c1ccc([N+](=O)[O-])o1 | 24* | 92* | 0.58 | -5 | 12* | 91* | 12* | 24
COc1cc(C=NNC(=O)c2cccnc2)ccc1OC(=O)c1ccc2c(c1)OCO2 | nt | nt | 0.74 | nt | nt | nt | nt | nt
COc1ccc(C2CC(=O)C=C(c3ccc4ncccc4c3)C2)cc1OC (stereo unspecified) | nt | nt | 0.65 | nt | nt | nt | nt | nt
Cc1ccc(S(=O)(=O)Nc2ccc(S(=O)(=O)Nc3nccs3)cc2)c([N+](=O)[O-])c1 | 9 | 16* | 0.67 | -4 | 10 | 6 | 4.1* | 8
CCOC(=O)c1ccccc1NC(=O)CSc1ccc(-c2ccccn2)nn1 | 13* | 13* | 0.7 | 12 | 9 | 6 | 7.8* | 6
Cc1ccc(Oc2ccccc2C=NO)cc1 | nt | nt | 0.71 | nt | nt | nt | nt | nt

Source: PubChem
